Reference: PubChem BioAssay (EPA / NIEHS)
The source made the active and inactive calls. How the source made its calls: active means hit-call score of the fitted dose curve at least 0.9, where 1 is the maximum; inactive means score below 0.9.

How the values were obtained:
[1] = APR_HepG2_P-H2AX_72hr: Apredica 72-hour HepG2 Assay for H2AX Phosphorylation (AID 2282916); details: imaging, actives raise or lower the signal;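 further: phospho-histone H2A.x immunostain intensity per cell marking DNA damage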
In short: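 Phospho-H2A.x imaging endpoint in HepG2 after 72 hr compound exposure (0.39–200 uM, duplicate wells). Activity derived by bidirectional curve fitting with DMSO as baseline.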

[2] = APR_HepG2_MitoMembPot_72hr: Apredica 72-hour HepG2 Assay for Mitochondrial Membrane Potential (AID 2282917); details: imaging, actives raise or lower the signal
In short: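 HepG2 cells dosed 72 hr with compound at 0.39–200 uM in duplicate, 0.5% v/v DMSO final. Mitochondria stained with 250 nM MitoTracker Red CMXRos for 30 min before formaldehyde fixation, imaged by high-content fluorescence; bidirectional fit versus DMSO.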

[3] = APR_HepG2_MitoticArrest_72hr: Apredica 72-hour HepG2 Assay for Mitotic Arrest (AID 2282918); details: high-content imaging, actives raise or lower the signal
In short: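 Mitotic arrest in HepG2 is scored from phospho-histone H3 staining after 72 hr dosing across 0.39–200 uM, with DMSO at 0.5% v/v. Nuclei are identified by Hoechst 33342 and fluorescence intensity is quantified per cell.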

[4] = APR_HepG2_MicrotubuleCSK_72hr: Apredica 72-hour HepG2 Assay for Microtubule CSK Stabilty (AID 2282919); details: HepG2 microtubule cytoskeleton, high-content imaging, actives raise or lower the signal
In short: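 HepG2, 72 hr cmpd exposure, 0.39–200 uM (10 pts, duplicate), 0.5% DMSO. 3.7% formaldehyde fix, 0.5% Triton perm, anti-alpha-tubulin/Cy5 plus Hoechst. HCS fluorescence intensity; bidirectional fit vs DMSO baseline; taxol as positive control.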

[5] = APR_HepG2_P-H2AX_24hr: Apredica 24-hour HepG2 Assay for H2AX Phosphorylation (AID 2282920); details: high-content imaging, actives raise or lower the signal
In short: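 Signal comes from a FITC-labeled secondary detecting phospho-histone H2A.x in fixed HepG2 cells, quantified by automated imaging at 20x. Dosing ran 24 hr across 0.39–200 uM with 0.5% v/v DMSO.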

[6] = APR_HepG2_StressKinase_72hr: Apredica 72-hour HepG2 Assay for Stress Kinase (AID 2282921); details: HepG2 stress kinase (phospho-c-Jun) imaging, actives raise or lower the signal
In short: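 Stress kinase signal reflects nuclear phospho-c-Jun staining in fixed, permeabilized cells exposed 72 h to compound at 0.39–200 uM; DMSO-normalized, fitted for increases or decreases.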

[7] = APR_HepG2_p53Act_72hr: Apredica 72-hour HepG2 Assay for p53 Activation (AID 2282923); details: high-content imaging, actives raise or lower the signal;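 further: average cellular p53 protein immunofluorescence intensity in HepG2 cells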
In short: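 Fixed-cell p53 staining (sheep primary, Cy5 secondary) measured by fluorescence imaging following 72 hr treatment at 0.39–200 uM in 0.5% DMSO; DMSO served as negative control and baseline.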

[8] = APR_HepG2_MitoMass_72hr: Apredica 72-hour HepG2 Assay for Mitochondrial Mass (AID 2282924); details: high-content imaging, actives raise or lower the signal;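 further: MitoTracker Red CMXRos stain intensity per cell imaged as mitochondrial mass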
In short: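 Read-out: MitoTracker Red fluorescence intensity from automated imaging (20x, six fields per well) in human HepG2 liver cells. Dosing ran 72 hr, 0.39–200 uM, 0.5% DMSO; bidirectional curve fitting versus DMSO baseline.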

[9] = APR_HepG2_NuclearSize_72hr: Apredica 72-hour HepG2 Assay for Nuclear Size (AID 2282925); details: high-content imaging, actives raise or lower the signal
In short: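 Read-out: nuclear diameter from Hoechst 33342 images (ArrayScan, 20x, six fields/well), via cell-cycle image analysis. HepG2 were dosed 0.39–200 uM for 72 hr in 0.5% DMSO. Bidirectional fit relative to DMSO.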

[10] = APR_HepG2_StressKinase_24hr: Apredica 24-hour HepG2 Assay for Stress Kinase (AID 2282922); details: HepG2 stress kinase (phospho-c-Jun) imaging, actives raise or lower the signal
In short: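 Read-out: phospho-c-Jun immunofluorescence (Cy3 secondary) quantified by high-content imaging at 20x, nuclei defined by Hoechst 33342. Human HepG2 liver cells dosed 24 hr, 0.39–200 uM, DMSO 0.5% v/v; gain or loss of signal fitted relative to DMSO.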

Measured: AC50

Cc1ccc(S(=O)(=O)O)cc1C
active: [8] 0.0391 µM
not listed: [10]
inactive: all other assays above

CNCc1ccc(NC(=O)c2c[nH]c3c2C(=O)CCC3)cc1
not listed: [10]
inactive: all other assays above

CCOC(=O)COc1ccc2c(c1)CC(NCC(O)c1cccc(Cl)c1)CC2 (stereo not drawn)
active: [3] 23.1 µM | [5] 23.2 µM
not listed: [1]
inactive: all other assays above

COCCOCCOCCOC
not listed: [10]
inactive: all other assays above

CCOC(=O)CC(CC(=O)OCC)(OC(C)=O)C(=O)OCC
not listed: [10]
inactive: all other assays above

C1N2CN3CN1CN(C2)C3
not listed: [10]
inactive: all other assays above

O=C(O)CCN(C1(C(=O)NO)CCCC1)S(=O)(=O)c1ccc(Oc2ccc(F)cc2)cc1
not listed: [10]
inactive: all other assays above

O=C(CCCCCCCCc1cccnc1)N1CCC(C=C(c2ccccc2)c2ccccc2)CC1
not listed: [1]
inactive: all other assays above

O=C(O)c1cccc(N(Cc2cccnc2)c2ccc(OC(F)F)c(OC(F)F)c2)c1
active: [1] 6.52 µM | [3] 4.04 µM | [5] 30.8 µM | [6] 15.4 µM | [7] 4.01 µM | [9] 17.4 µM
inactive: [2] | [4] | [8]

CC(C)=CCCC(C)=CC=O
not listed: [10]
inactive: all other assays above

COC(=O)c1c(Cl)c(Cl)c(C(=O)OC)c(Cl)c1Cl
not listed: [10]
inactive: all other assays above

C[C@](N)(Cc1ccc(O)c(O)c1)C(=O)O
active: [2] 58.4 µM
not listed: [10]
inactive: all other assays above

CCCCC(CC)COC(=O)c1ccc(C(=O)OCC(CC)CCCC)cc1 (stereo not drawn)
active: [1] 31.5 µM
not listed: [10]
inactive: all other assays above

C=CCCCCCCCCC(=O)O
not listed: [1]
inactive: all other assays above

CC(C)CCO
not listed: [10]
inactive: all other assays above

CC(O)CN(CCN(CC(C)O)CC(C)O)CC(C)O (stereo not drawn)
not listed: [1]
inactive: all other assays above

Fc1ccccc1[C@@H](F)COC1CCC(Nc2ncnc3[nH]ncc23)CC1 (stereo partly drawn)
active: [1] 51.3 µM | [3] 60 µM | [4] 81.2 µM | [5] 74.9 µM | [7] 55.6 µM
inactive: [2] | [6] | [8] | [9]

O=c1[nH]c2ccc(S(=O)CCN3CCC(Cc4ccc(F)cc4)CC3)cc2o1 (stereo not drawn)
not listed: [1]
inactive: all other assays above

COc1ccc(-n2nc(C(F)F)cc2-c2ccc(S(C)=O)cc2)cc1 (stereo not drawn)
active: [8] 36.8 µM
not listed: [1]
inactive: all other assays above

CC1=CC(=O)CC(C)(C)C1
not listed: [1]
inactive: all other assays above

CCN(C(=O)c1cc(C)cc(OC[C@H](C)Nc2ccncc2)c1)C(C)C
not listed: [1]
inactive: all other assays above

Nc1ccc(Nc2ccccc2)cc1
active: [3] 42.1 µM | [5] 17.9 µM | [7] 33.3 µM
not listed: [1] | [10]
inactive: all other assays above

On1ccccc1=S
active: [3] 21.5 µM | [6] 5.96 µM | [7] 8.59 µM | [9] 3.98 µM
inactive: [2] | [4] | [5] | [8]

CCCC(=O)OCC
not listed: [1] | [10]
inactive: all other assays above

COCCOc1cc2cc(C(=O)NC3CCN(C(C)C)CC3)n(CC(=O)Nc3ccc(Cl)cn3)c2cn1
active: [3] 63.2 µM | [4] 83.7 µM | [5] 94.3 µM
not listed: [1]
inactive: all other assays above

CC(=O)OC[C@H]1O[C@@](COC(C)=O)(O[C@H]2O[C@H](COC(C)=O)[C@@H](OC(C)=O)[C@H](OC(C)=O)[C@H]2OC(C)=O)[C@@H](OC(C)=O)[C@@H]1OC(C)=O
not listed: [1] | [10]
inactive: all other assays above

Nc1cccc(N)c1
active: [5] 48.3 µM
not listed: [1] | [10]
inactive: all other assays above

COC(=O)c1ccccc1O
not listed: [1] | [10]
inactive: all other assays above

CCc1cc(SCc2sc(-c3ccc(C(F)(F)F)cc3)nc2CN2CCN(c3ccc(OC)cc3)CC2)ccc1OCC(=O)O
active: [2] 116 µM | [3] 45 µM | [5] 54.5 µM | [7] 59 µM | [8] 33.2 µM
inactive: [4] | [6] | [9]

CCCCCCCCCCCCCCCO
active: [3] 95.6 µM
not listed: [1] | [10]
inactive: all other assays above

CCCN(C1CCN(C(=O)C2CCNCC2)CC1)[C@@H]1CCc2ccc(OC)cc2C1
active: [3] 53 µM | [5] 80.8 µM | [7] 68.9 µM | [8] 111 µM
not listed: [1]
inactive: all other assays above

CCOCCO
not listed: [1] | [10]
inactive: all other assays above

Cc1ccc(O)cc1
not listed: [1] | [10]
inactive: all other assays above

CC/C(=C\C(=N/O)C(N)=O)C(C)[N+](=O)[O-] (stereo not drawn)
not listed: [1] | [10]
inactive: all other assays above

CC(C)=CCC/C(C)=C\CO
active: [8] 94.5 µM
not listed: [1] | [10]
inactive: all other assays above

O=C1CCC(N2C(=O)c3ccccc3C2=O)C(=O)N1 (stereo not drawn)
not listed: [1] | [10]
inactive: all other assays above

Nc1nc2ncc(CNc3ccc(C(=O)N[C@@H](CCC(=O)O)C(=O)O)cc3)nc2c(=O)[nH]1
not listed: [1] | [10]
inactive: all other assays above

O=C(NS(=O)(=O)/C=C/c1ccccc1)c1ccc(F)cc1Cl
not listed: [1] | [10]
inactive: all other assays above

COc1ccc(/C=C/S(=O)(=O)NC(=O)c2ccc(C)cc2Cl)cc1
inactive: [4] | [6] | [8] | [9]
active: [2] 12.8 µM | [3] 102 µM | [5] 106 µM | [7] 113 µM

CCOc1cccc(-n2cc(C(=O)N3CCN(c4cc(C(=O)O)c5ccccc5c4)CC3)nc2-c2ccc(C)cc2)c1
active: [3] 77.2 µM | [5] 90.4 µM | [6] 60.2 µM | [7] 76.1 µM
not listed: [1]
inactive: all other assays above

COC(=O)CC(=O)OC
not listed: [1]
inactive: all other assays above

CCn1nc(Cc2ccccc2)cc1C1CCN(C[C@H]2C[C@H](N(C)[C@@H](C(=O)O)C(C)C)C[C@@H]2c2cccc(F)c2)CC1
active: [3] 113 µM
not listed: [1] | [10]
inactive: all other assays above

Cn1c(=O)cc(Oc2ccc(F)cc2F)c2cnc(NCC(C)(C)O)nc21
not listed: [1] | [10]
inactive: all other assays above

CC(C)CCCCCCCOC(=O)CCCCC(=O)OCCCCCCCC(C)C
not listed: [1]
inactive: all other assays above

CC[C@H]1OC(=O)[C@H](C)[C@@H](O[C@H]2C[C@@](C)(OC)[C@@H](O)[C@H](C)O2)[C@H](C)[C@@H](O[C@@H]2O[C@H](C)C[C@H](N(C)C)[C@H]2O)[C@](C)(O)C[C@@H](C)C(=O)[C@H](C)[C@@H](O)[C@]1(C)O
not listed: [1] | [10]
inactive: all other assays above

CCCCCCCCO
not listed: [1]
inactive: all other assays above

CC(C)=CCCC(C)CCO (stereo not drawn)
active: [3] 0.0229 µM | [8] 0.0391 µM
not listed: [1] | [10]
inactive: all other assays above
